Set-up in all cases: scale not given: direction of the effect not stated beside the values
In assay [1] the target is Protein translocase subunit SecA (Escherichia coli (strain K12)) (UniProt P10408). In words: Assay to Identify E. coli SecA ATPase Inhibitors. The format is functional. The following applies: 30 µM.
The target of assay [2] is T1, Ubiquitin-activating enzyme e1, putative (Leishmania donovani (strain BPK282A1)) (UniProt E9BSI1).
T1 sequence (whole entry): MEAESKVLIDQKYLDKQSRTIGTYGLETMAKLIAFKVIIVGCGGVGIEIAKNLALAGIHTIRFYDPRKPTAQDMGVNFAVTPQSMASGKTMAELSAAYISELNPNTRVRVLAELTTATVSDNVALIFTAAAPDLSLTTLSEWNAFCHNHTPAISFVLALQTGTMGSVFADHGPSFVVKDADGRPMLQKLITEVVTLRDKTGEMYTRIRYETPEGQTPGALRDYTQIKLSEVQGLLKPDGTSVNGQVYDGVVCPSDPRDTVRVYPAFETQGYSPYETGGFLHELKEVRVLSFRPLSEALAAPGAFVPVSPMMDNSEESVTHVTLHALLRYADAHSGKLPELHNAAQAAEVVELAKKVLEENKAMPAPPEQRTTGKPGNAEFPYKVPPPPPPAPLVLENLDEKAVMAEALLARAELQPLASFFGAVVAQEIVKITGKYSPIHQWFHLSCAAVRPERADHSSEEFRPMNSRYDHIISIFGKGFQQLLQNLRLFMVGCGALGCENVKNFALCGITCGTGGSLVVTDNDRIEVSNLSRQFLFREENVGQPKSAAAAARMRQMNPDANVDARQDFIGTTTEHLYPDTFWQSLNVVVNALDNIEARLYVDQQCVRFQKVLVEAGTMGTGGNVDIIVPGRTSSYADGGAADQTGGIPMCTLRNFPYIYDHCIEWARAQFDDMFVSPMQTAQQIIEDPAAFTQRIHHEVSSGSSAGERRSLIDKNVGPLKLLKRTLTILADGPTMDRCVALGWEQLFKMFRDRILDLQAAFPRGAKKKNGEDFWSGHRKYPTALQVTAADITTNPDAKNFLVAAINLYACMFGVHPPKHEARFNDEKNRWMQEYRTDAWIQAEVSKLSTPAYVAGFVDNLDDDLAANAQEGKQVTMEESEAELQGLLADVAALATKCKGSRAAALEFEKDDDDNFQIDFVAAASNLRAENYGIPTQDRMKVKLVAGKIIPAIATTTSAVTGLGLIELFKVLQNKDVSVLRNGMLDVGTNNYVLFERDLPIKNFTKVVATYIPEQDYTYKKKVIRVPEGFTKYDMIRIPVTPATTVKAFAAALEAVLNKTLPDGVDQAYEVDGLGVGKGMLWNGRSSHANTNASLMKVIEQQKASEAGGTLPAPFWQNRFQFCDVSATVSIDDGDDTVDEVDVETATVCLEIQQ
Nature of the assay: Leishmania donovani Ubiquitin Activating Enzyme (LdE1). The format is functional. The note with it: 30 µM.

Assay [3] has as its target AMP-activated protein kinase, AMPK (Homo sapiens) (UniProt P54646+O43741+P54619+Q9UGJ0+Q9Y478+Q13131+Q9UGI9). In words: AMP-dependent Kinase enzyme assay. An in vitro enzyme assay that detects ADP turnover that is directly proportional to AMPK activity. This uses naive AMPK that is activated during the assay with MK-8722. The note with it: 30 µM. The format is functional.

The target of assay [4] is Sialic acid-binding Ig-like lectin 9 (Homo sapiens) (UniProt Q9Y336). Nature of the assay: Hs-Siglec9 ALPHAscreen SOP 20170721. The following applies: 10 µM. In general terms: Alpha assays give light when donor and acceptor beads are brought close together.
Another assay relates to Trypanosoma cruzi. Nature of the assay: Trypanosoma cruzi phosphomannomutase and mannose-1-phosphate guanylyltransferase assay. The note with it: 10 µM. The format is functional.
Assay [5] deals with T2, Arginase-2, mitochondrial (Homo sapiens) (UniProt P78540).
T2 sequence (whole entry): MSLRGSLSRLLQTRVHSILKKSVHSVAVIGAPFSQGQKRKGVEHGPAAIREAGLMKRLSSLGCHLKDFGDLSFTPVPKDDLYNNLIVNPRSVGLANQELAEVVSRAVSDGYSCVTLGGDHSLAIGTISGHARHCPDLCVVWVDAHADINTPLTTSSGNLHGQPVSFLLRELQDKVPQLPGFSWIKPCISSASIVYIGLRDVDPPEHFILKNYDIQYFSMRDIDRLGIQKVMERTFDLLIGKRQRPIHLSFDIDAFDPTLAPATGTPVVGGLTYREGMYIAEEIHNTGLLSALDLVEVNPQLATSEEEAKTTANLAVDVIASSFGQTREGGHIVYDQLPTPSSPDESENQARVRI
In words: in vitro enzyme assay to detect the production of urea directly proportional to the activity of Arginase II. Also: in the data most compounds retested in dose-response had high values. The format is functional. The following applies: 33.3 µM.

Assay [6] concerns the target T3, Proteasome subunit beta (Trypanosoma cruzi) (UniProt O96673).
T3 sequence (whole entry): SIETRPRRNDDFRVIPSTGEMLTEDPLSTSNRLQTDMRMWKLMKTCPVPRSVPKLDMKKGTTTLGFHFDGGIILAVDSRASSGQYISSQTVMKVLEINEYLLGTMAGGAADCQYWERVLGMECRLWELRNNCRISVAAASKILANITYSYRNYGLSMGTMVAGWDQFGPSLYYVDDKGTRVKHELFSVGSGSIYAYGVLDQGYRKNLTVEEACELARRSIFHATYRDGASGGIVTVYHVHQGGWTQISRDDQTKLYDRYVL
Nature of the assay: Trypanosoma cruzi proteasome chymotrypsin-like activity (TcProtChymo) assay. Also: in the data most compounds retested in dose-response had high values. The class given is functional. The note with it: 9.37 µM.

Another assay is filed under the species Homo sapiens. Nature of the assay: To identify inhibition of the IFN signalling (Jak-Stat) pathway via expression of an eGFP reporter gene under the control of an IFN-stimulated response element (ISRE) containing MxA promoter. The class given is functional. The note with it: 30 µM. In general terms: Reporter assays use an easily measured gene product as a stand-in for the process of interest.

The target of assay [7] is T4, Tyrosyl-tRNA synthetase, putative (Trypanosoma cruzi (strain CL Brener)) (UniProt Q4DSP6).
T4 sequence (whole entry): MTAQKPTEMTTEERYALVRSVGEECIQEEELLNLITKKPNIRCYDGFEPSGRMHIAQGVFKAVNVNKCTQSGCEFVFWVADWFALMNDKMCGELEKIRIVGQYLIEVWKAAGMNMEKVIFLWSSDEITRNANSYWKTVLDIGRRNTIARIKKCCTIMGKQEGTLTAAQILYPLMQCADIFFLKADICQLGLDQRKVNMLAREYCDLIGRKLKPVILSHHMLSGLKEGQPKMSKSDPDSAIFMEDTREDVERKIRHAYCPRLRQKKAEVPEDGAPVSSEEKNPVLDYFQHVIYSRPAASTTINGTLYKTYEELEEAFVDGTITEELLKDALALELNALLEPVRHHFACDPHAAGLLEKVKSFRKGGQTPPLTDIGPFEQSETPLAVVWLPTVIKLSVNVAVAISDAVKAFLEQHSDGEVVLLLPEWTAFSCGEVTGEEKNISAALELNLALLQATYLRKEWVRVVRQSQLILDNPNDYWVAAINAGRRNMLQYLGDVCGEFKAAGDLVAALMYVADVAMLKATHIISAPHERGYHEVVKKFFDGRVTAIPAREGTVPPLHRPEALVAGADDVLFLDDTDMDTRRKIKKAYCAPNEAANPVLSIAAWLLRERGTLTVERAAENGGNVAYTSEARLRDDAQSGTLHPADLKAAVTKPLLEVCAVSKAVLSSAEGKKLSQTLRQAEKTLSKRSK
In words: Trypanosoma cruzi tyrosyl tRNA synthetase (TcYRS) _High Tyrosine SOP. Also: in the data most compounds retested in dose-response had high values. The class given is functional. The note with it: 30 µM.

Assay [8] addresses T4, Tyrosyl-tRNA synthetase, putative (Trypanosoma cruzi (strain CL Brener)). Nature of the assay: Trypanosoma cruzi tyrosyl tRNA synthetase (TcYRS) SOP. The note with it: 30 µM. The format is functional.
In assay [9] the target is Chromo domain-containing protein 1 (Saccharomyces cerevisiae (strain ATCC 204508 / S288c) (Baker's yeast)) (UniProt P32657). Nature of the assay: ScCHD-1 Enzyme Inhibition Assay. Also: in the data most compounds retested in dose-response had high values. The format is functional. The note with it: 30 µM.

Percent Effect data for eleven compounds are collected here from ChEMBL document CHEMBL3988442, “University of Dundee, Small-Polar-MMV Screening Library” (2021).

Each structure is given as a SMILES string. For some of these results: Measured potencies and affinities stand elsewhere.

Sialic acid-binding Ig-like lectin 9 (Homo sapiens), sequence (Q9Y336 whole entry): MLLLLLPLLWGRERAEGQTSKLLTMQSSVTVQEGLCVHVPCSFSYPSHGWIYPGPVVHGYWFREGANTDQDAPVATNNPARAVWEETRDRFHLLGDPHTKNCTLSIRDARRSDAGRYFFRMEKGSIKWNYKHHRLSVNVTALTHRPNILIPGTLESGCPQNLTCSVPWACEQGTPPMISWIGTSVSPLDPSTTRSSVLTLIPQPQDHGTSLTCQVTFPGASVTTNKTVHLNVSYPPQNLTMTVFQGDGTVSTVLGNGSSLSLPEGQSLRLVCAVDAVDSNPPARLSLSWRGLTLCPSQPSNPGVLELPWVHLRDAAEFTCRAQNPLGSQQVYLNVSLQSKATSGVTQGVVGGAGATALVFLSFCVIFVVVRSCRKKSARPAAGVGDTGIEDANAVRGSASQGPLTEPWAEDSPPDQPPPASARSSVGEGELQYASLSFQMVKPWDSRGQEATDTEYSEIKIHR
Protein translocase subunit SecA (Escherichia coli (strain K12)), sequence (P10408 whole entry): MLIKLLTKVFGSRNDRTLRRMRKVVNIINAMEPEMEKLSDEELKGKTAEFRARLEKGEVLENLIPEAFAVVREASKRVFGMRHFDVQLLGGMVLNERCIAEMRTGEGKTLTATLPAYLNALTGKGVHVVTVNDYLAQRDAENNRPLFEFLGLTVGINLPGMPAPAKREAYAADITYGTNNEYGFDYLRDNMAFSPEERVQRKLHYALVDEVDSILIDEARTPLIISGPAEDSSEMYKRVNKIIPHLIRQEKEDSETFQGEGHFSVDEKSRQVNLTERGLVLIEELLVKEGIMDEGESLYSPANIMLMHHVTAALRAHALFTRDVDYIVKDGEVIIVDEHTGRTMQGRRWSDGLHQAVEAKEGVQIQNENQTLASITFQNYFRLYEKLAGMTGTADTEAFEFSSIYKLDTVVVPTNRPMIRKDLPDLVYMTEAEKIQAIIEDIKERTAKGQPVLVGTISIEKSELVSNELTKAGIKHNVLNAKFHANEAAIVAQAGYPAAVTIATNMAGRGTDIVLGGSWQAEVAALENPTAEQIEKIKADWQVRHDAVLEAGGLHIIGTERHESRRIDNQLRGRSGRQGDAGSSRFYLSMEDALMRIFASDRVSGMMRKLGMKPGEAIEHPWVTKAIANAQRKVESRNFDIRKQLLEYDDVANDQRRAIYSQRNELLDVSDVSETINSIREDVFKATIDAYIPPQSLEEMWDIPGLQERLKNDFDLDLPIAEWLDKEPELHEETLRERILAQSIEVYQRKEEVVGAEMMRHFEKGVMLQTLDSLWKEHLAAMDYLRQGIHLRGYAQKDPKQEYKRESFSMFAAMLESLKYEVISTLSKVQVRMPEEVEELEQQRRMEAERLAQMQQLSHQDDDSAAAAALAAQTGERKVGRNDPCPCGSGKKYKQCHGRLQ
Chromo domain-containing protein 1 (Saccharomyces cerevisiae (strain ATCC 204508 / S288c) (Baker's yeast)), sequence (P32657 whole entry, the tested form may be a part): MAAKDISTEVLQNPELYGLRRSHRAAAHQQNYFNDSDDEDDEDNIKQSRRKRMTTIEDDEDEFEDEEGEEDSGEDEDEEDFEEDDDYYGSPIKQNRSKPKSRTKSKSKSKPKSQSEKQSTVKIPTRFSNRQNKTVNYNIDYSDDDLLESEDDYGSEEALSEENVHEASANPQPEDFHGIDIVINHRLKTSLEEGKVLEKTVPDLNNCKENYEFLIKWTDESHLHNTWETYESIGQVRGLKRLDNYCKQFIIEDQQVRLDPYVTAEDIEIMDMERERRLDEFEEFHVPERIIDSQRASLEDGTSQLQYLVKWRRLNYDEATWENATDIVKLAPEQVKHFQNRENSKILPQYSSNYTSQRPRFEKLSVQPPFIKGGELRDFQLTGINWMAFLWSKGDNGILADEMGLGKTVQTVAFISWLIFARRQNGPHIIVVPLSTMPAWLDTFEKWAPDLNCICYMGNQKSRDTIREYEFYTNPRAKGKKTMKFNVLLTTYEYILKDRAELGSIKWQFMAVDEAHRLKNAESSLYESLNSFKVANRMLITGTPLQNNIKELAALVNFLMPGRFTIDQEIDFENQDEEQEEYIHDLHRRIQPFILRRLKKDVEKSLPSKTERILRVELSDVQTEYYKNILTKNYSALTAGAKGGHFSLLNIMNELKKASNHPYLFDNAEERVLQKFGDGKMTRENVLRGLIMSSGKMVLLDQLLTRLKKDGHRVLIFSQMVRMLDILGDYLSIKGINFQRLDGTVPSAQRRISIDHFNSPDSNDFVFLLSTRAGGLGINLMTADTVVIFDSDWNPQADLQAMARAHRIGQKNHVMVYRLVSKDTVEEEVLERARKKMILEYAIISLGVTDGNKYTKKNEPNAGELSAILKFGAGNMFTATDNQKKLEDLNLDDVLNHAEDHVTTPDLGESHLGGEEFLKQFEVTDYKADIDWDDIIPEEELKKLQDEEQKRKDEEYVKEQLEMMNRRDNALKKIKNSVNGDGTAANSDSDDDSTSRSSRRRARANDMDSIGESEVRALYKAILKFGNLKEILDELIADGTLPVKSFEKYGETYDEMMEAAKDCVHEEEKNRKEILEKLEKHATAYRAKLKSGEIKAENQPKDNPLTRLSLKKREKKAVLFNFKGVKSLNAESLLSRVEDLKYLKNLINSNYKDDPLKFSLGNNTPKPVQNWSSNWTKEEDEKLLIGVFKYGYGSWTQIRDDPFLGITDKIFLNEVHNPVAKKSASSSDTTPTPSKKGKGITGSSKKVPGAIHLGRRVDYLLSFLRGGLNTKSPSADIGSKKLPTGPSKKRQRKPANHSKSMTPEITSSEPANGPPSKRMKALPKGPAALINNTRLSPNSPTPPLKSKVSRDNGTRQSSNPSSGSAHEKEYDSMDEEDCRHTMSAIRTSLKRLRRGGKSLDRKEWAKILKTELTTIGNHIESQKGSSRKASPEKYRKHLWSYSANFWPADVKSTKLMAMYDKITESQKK

For the compound `Cc1noc(C(C)C)c1C(=O)NCC(c1cccc(F)c1)N(C)C` (stereo unspecified), the Percent Effect in [1] is 0.211%; in [2] it was -2.53%; in [3] it was 0.144%; in [4], -2.52%; in the assay on Trypanosoma cruzi, -1.6%; in assay [5], 5.32%. Besides, the Percent Effect in [6] is -7.45%; in the assay filed under Homo sapiens it was 2.06%; in assay [7], 2.46%; in [8], -8.86%; in [9], 2.02%.

Consider `CCc1cnc(CN(C(C)=O)C2CCN(CCS(C)(=O)=O)C2)o1` (stereo unspecified), for which the Percent Effect was -2.33% in [1]; 6.94% in [2]; -4.16% in [3]; 16.1% in [4]; 0.291% with Trypanosoma cruzi; 9.27% in assay [5]. Further, the Percent Effect in assay [6] was 13.3%; in the assay filed under Homo sapiens, 10.7%; in assay [7], 4.21%; in assay [8], 10.3%; in assay [9] it was -8.92%.

For the compound `O=C(NCc1ccco1)c1nn(C2CCS(=O)(=O)C2)c2c1CCCC2` (stereo unspecified), the Percent Effect in assay [1] was -5.41%; in [2] it was 21.1%; in [3], 7.28%; in assay [4], 5.73%; in the assay on Trypanosoma cruzi, 3.02%; in assay [5], -3.55%. Further, the Percent Effect is 13.1% in assay [6]; 4.09% in the assay listed under Homo sapiens; 0% in assay [7]; 5.2% in assay [8]; -0.898% in assay [9].

`O=C(NCC(O)c1ccc(F)c(F)c1)c1cccnc1OCC(F)(F)F` (stereo unspecified): the Percent Effect is -4.25% in assay [1]; 19.2% in assay [2]; 10.1% in assay [3]; 8.21% in assay [4]; 7.94% in the assay with Trypanosoma cruzi; -2% in [5]. Also, the Percent Effect is 15.8% in [6]; 5.47% in the assay filed under Homo sapiens; 4.17% in assay [7]; 16.1% in assay [8]; -4.84% in assay [9].

In the case of `Cc1nn2c(N3CCC(O)CC3)cc(-c3ccccc3)nc2c1C`, the Percent Effect in [1] is -3.77%; in assay [2], 5.48%; in assay [3] it was -0.844%; in [4] it was 1.98%; with Trypanosoma cruzi, -3.57%; in assay [5], -3.99%. Further, the Percent Effect in assay [6] is 11%; in the assay filed under Homo sapiens, 16%; in [7], 5.21%; in [8], 13.6%; in [9], -5.15%.

`c1ccc(CN2CCCC2Cn2cncn2)nc1` (stereo unspecified): the Percent Effect in assay [1] is -2.52%; in assay [2] it was -2.53%; in [3], 3.76%; in [4] it was 6.27%; in the assay on Trypanosoma cruzi it was 3.87%; in [5], -0.76%. Also, the Percent Effect in [6] is 5.32%; in the assay filed under Homo sapiens it was -14.3%; in assay [7], 9.36%; in assay [8] it was 3.8%; in assay [9] it was -4.39%.

`COCCC(=O)Nc1ccnc(Oc2ccccc2)c1`: the Percent Effect in assay [1] was 2.99%; in assay [2], -5.26%; in assay [3], 0.138%; in assay [4] it was -14%; in the assay with Trypanosoma cruzi, -6.91%; in assay [5] it was 7.1%. Moreover, the Percent Effect in assay [6] was 15.4%; in the assay filed under Homo sapiens, 19.5%; in assay [7], 1.06%; in assay [8], 7.79%; in assay [9] it was -6.2%.

On to `CC(C)c1nccn1-c1cccc(C2CCN(C)CC2)n1`, for which the Percent Effect in assay [1] was -4.43%; in [2] it was 9.46%; in assay [3], 4.91%; in [4] it was -4.03%; in the assay with Trypanosoma cruzi, 4.54%; in assay [5], -5.8%. Moreover, the Percent Effect was 14.2% in assay [6]; 0.127% in the assay listed under Homo sapiens; 1.07% in assay [7]; 6.49% in assay [8]; -24.6% in assay [9].

On to `O=C(NCc1cccc2cccnc12)N1CCC(n2cncn2)CC1`, for which the Percent Effect is -2.83% in [1]; 6.33% in [2]; 9.77% in assay [3]; 5.48% in [4]; -5.03% in the assay with Trypanosoma cruzi; 2.37% in assay [5]. The Percent Effect in assay [6] was -0.515%; in the assay listed under Homo sapiens, 12.1%; in assay [7] it was 9.38%; in assay [8], 7.59%; in [9] it was -4.9%.

As for `O=C(NC(CO)CO)c1coc(COc2cccc(F)c2)n1`, the Percent Effect in assay [1] is -2.81%; in assay [2] it was 18.9%; in assay [3], 1.42%; in assay [4], 15.9%; in the assay with Trypanosoma cruzi it was 2.44%; in assay [5] it was 10.2%. Besides, the Percent Effect was 9.19% in assay [6]; -0.407% in the assay filed under Homo sapiens; 7.53% in assay [7]; 21% in [8]; -4.2% in [9].

For the compound `CC(CNC(=O)c1ccc(F)cc1Cl)N1CCCC1` (stereo unspecified), the Percent Effect is -1.76% in [1]; 9.72% in assay [2]; 4.21% in assay [3]; -4.19% in assay [4]; -2.82% in the assay on Trypanosoma cruzi; 6.18% in [5]. Moreover, the Percent Effect in [6] is 20.4%; in the assay listed under Homo sapiens, -9.11%; in assay [7], 3.16%; in [8] it was 5.13%; in assay [9], -0.608%.
